# This excerpt belongs to a sample that is enriched for hits.
# RECQ1 inh: blocks DNA unwinding by human RECQ1 | P46063 | RECQ1 DNA unwinding, red fluorescence kinetic read | Potency, µM (highest dose often 57.3 µM), inactives show at the highest dose activity, negative = inhibition, actives largely listed as inhibitors | 0.54% of 240,000 active | AID 2549;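 further: plate controls were vehicle for no effect and no enzyme for full effect; nearly all actives have a fitted effect of over 30% in size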
# Target sequence (P46063 whole entry, looked up): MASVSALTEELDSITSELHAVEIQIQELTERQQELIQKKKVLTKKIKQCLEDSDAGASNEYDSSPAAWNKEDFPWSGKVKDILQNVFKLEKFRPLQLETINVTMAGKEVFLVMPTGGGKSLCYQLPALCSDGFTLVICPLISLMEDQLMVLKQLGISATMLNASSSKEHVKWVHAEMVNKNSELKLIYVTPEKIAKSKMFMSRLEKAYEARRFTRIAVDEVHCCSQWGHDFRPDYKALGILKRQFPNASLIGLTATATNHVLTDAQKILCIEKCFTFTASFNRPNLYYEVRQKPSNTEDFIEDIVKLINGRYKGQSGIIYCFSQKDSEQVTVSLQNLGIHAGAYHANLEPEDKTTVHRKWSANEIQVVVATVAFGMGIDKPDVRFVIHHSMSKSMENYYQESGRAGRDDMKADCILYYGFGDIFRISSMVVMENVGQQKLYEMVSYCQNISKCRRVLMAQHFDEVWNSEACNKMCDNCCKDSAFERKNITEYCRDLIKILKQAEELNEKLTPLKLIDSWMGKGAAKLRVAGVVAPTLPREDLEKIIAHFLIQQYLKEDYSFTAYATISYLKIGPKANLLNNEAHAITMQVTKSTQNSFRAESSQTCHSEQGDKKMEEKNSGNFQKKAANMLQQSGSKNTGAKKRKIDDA
#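 50 nM RECQ1T1 preincubated 15 min with compound in Tris pH 8.0 buffer with MgCl2, DTT, Tween-20 and 2.5 ug/ml poly(dI-dC); started with 200 nM TAMRA/BHQ-2 forked duplex and 2 mM ATP. Unwinding read as fluorescence (525/598 nm), two reads 2 h apart.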
# L3MBTL1 block: L3MBTL1 (human) inhibition; Q9Y468; AlphaScreen L3MBTL1–H3K9me1 peptide binding; Potency, µM (doses to about 57.1 µM), for the others: at the highest dose activity, negative = inhibition, hits mostly inhibitors; 0.66% of 230,000 active; further: nearly all actives have a fitted effect of over 60% in size
#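 Read-out is AlphaScreen signal from streptavidin donor and nickel chelate acceptor beads (10 ug/mL final each) bridging L3MBTL1 (50 nM) and biotinylated K9-monomethylated H3(1-15) peptide (75 nM), after 30 min compound exposure at room temperature.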
# BLM helicase inh: blocks DNA unwinding by human BLM helicase. recombinant BLM DNA unwinding, fluorescence dequenching. 0.2% of 350,000 active. Potency, µM (titrated, usually from 56.1 µM), without a hit: at the top dose activity change, negative = inhibition, most hits filed as inhibitors. P54132;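 further: plate controls were vehicle for no effect and no enzyme for full effect; nearly all actives have a fitted effect of over 35% in size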
# KDM4E inh: blocks human JMJD2E demethylase activity; JMJD2E catalytic domain, FDH-coupled NADH fluorescence (FDH is formaldehyde dehydrogenase); 1.6% of 230,000 active; B2RXH2; Potency, µM (series often up to 57.1 µM), for inactives: top-dose activity change, negative = inhibition, hits mostly inhibitors; active means well fitted inhibition curve with a large enough effect, not every such curve was filed as active; inconclusive means small, poorly fitted or top-dose-only effect, or another doubt; inactive means no such curve, though single readings can be large or run the other way;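 further: 0% = wells with enzyme and -100% = buffer wells without enzyme; nearly all actives have a fitted effect of over 50% in size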
# TDP1 inh: blocks human tyrosyl-DNA phosphodiesterase 1. 0.28% of 350,000 active. Q9NUW8. recombinant TDP1, AlphaScreen DNA substrate cleavage. Potency, µM (top dose mostly 130 µM), for inactives: top-dose activity change, negative = inhibition, actives largely listed as inhibitors; further: nearly all actives have a fitted effect of over 40% in size
#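 Enzyme-compound mixtures sat 15 min at room temperature, followed by a 5 min reaction with 15 nM final substrate and 10 min with AlphaScreen beads. Recombinant human Tdp1 was used at 1 nM final.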
# APE1 inh-1: APE1 (human) endonuclease inhibition. P27695. recombinant APE1, TAMRA/BHQ-2 abasic DNA cleavage fluorescence. Potency, µM (series often up to 65.8 µM), inactives show at the highest dose activity change, negative = inhibition, hits mostly inhibitors. 0.35% of 350,000 active. AID 2517;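 further: plate controls were vehicle for no effect and reference inhibitor for full effect; nearly all actives have a fitted effect of over 55% in size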
#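 APE1 at 0.75 nM preincubated 15 min at room temperature with compound. Reaction then started with 50 nM double-stranded THF-abasic substrate labelled with TAMRA/BHQ-2, and 525/598 nm fluorescence read kinetically. Activity taken as third-minus-first read difference, normalized to DMSO and NSC13755 controls.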
# DNA dye displace: displaces fluorescent dye from DNA, flagging APE1 artifacts | shares compounds with APE1 inh-1 | DNA fluorescent dye displacement counterscreen, fluorescence | Potency, µM (series often up to 28.5 µM), for the others: at the highest dose activity change, negative = inhibition, actives largely listed as inhibitors | 7% of 480 active;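 further: loss of thiazole orange fluorescence as the dye is displaced from duplex DNA; 0% = ThO with dsDNA and no compound and -100% = ThO without dsDNA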
# EndoIV counter: blocks E. coli endonuclease IV DNA cleavage | E. coli Endo IV, fluorogenic AP-site DNA cleavage | 4% of 560 active | Potency, µM (highest dose often 27.1 µM), for inactives: at the highest dose activity change, negative = inhibition, actives largely listed as inhibitors | shares compounds with APE1 inh-1;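 further: plate controls were uninhibited enzyme wells for no effect and no enzyme buffer wells for full effect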
# APE1 inh-2: APE1 (human) endonuclease inhibition, confirmation; shares compounds with APE1 inh-1; purified APE1, fluorogenic abasic-site DNA cleavage; Potency, µM (series often up to 57.1 µM), for inactives: at the highest dose activity change, negative = inhibition, most hits filed as inhibitors; 44% of 750 active; AID 2572; further: nearly all actives have a fitted effect of over 30% in size
# APE1 FP: displaces DNA from human APE1 in FP assay; shares compounds with APE1 inh-1; APE1 binding to TAMRA-labelled double-stranded DNA, fluorescence polarization displacement; Potency, µM (top dose mostly 28.5 µM), for the others: top-dose activity, negative = inhibition, most hits filed as inhibitors; 7% of 480 active; AID 2573
# Numbers without * were called inactive; i = inactive; ? = inconclusive; . = not tested or not shown; ! = not active in a repeat; [ ] = remark or other dose. Unless noted, the call rests on the fitted dose curve; in most records, active means well fitted curve in the direction sought with a large enough effect; inconclusive means small, poorly fitted or top-dose-only effect, or another doubt; inactive means no such curve, though single readings can be large; an effect the other way counts as inactive or inconclusive. Unless noted, on the % scale 0 is the no-effect control and ±100 the full control effect; potency means the concentration at half of the fitted maximal effect.
SMILES,RECQ1 inh,L3MBTL1 block,BLM helicase inh,KDM4E inh,TDP1 inh,APE1 inh-1,DNA dye displace,EndoIV counter,APE1 inh-2,APE1 FP
Cc1nn(-c2ccccc2)c(NC(=O)NS(=O)(=O)c2ccc(Cl)cc2)c1C#N,-6.1%,.,-2.1%,.,4.3%,0.7%,.,.,.,.
CC(C)(C)NC(=O)c1cc(F)c(F)cc1Cl,i,.,-14.4%,5.5%,6.1%,7.08µM*,-8.3%,3.6%,?,-6.4%
NN1C(=O)/C(=C\c2ccco2)SC1=S,?,25.1µM*,?,?,.,14.1µM*,-10.9%,3.6%,?,1.4%
COc1cc(/C=C2/NC(=O)NC2=O)cc(Br)c1OCc1ccc(C(=O)O)cc1,-1.2%,.,-17.7%,-25.0%,70.8µM*,?,.,.,?,.
NC(=O)C1CCN(C2CC(=O)NC2=O)CC1 (centres undefined),-3.0%,?,-3.1%,9.9%,.,?,-5.0%,-0.6%,?,9.0%
NC(=O)Cn1c(=O)n(Cc2ccco2)c(=O)c2c3c(sc21)CCCCC3,?,?,?,4.4%,.,?,?,3.5%,10µM*,?
COCc1cc(=O)n2[nH]c(N)nc2n1,-2.0%,.,-4.6%,-10.3%,-10.5%,1.3%,.,.,.,.
COc1ccc(/C=N/NC(=O)c2ccc(CN3C(=O)c4cccc5cccc3c45)cc2)cc1O,-5.7%,.,-8.3%,?,0.0%,-3.7%,.,.,.,.
Cn1c(=O)cc(Nc2ccccc2)[nH]c1=O,.,-7.9%,-6.2%,.,.,54.2%,.,.,.,.
CO/N=C(\C(=O)N[C@@H]1C(=O)N2C(C(=O)O)=C(COC(C)=O)CS[C@@H]12)c1csc(N)n1,-1.9%[25.9 µM],.,-10.3%,-5.5%[25.5 µM],?,.,-6.1%[57.1 µM],22.8%[57.1 µM],28.2µM*,-11.9%[57.1 µM]
C[C@@H]1OC(OC2CC[C@@]3(C)C(CC[C@@]4(C)C3CC=C3C5CC(C)(C)CC[C@]5(C(=O)OC5OCC(O)[C@@H](O)[C@@H]5OC5O[C@@H](C)[C@H](O[C@H]6OC(CO)C(O)C(O)C6O)C(O)C5O)C(O)C[C@@]34C)C2(C)C)C(O)C(O)[C@H]1OC1OCC(O)C(O)[C@H]1O (some centres undefined),-16.7%,.,0.3%,-13.5%,.,28.2µM*,-0.9%[57.1 µM],0.0%[57.1 µM],31.6µM*,7.5%[57.1 µM]
COc1ccc(C(=O)NC(=S)Nc2ccccc2N2CCCCC2)cc1[N+](=O)[O-],-6.2%,-16.6%,-9.2%,-1.1%,6.9%,15.1%,.,.,.,.
CC1CC(=O)c2c(cc3c(-c4c(O)cc(O)c5c(O)c6c(cc45)OC(C)CC6=O)c(O)cc(O)c3c2O)O1 (centres undefined),17.8µM*,0.631µM*,-21.4%,8.91µM*,3.8%,?,4.47µM*,?,?,-12.5%
C/C=C1\COC(C(=O)NC)(C(F)(F)F)C=C1C=C1CCCCC1 (centres undefined),i,.,-3.8%,.,2.1%,1.2%,.,.,.,.
O=C(CSc1nc(NS(=O)(=O)c2ccccc2)cc(=O)[nH]1)Nc1ccc(F)cc1,?,?,?,-24.3%,28.2µM*,?,.,.,-7.9%,.
O=C(CCO)c1ccc(O)cc1,25.1µM*,3.55µM*,25.1µM*,?,?,1.58µM*,-1.6%,?,1.26µM*,-11.3%
CCS(=O)(=O)N1Cc2ccccc2CC1C(=O)Nc1ncc(C)s1 (centres undefined),-13.0%,4.2%,-3.1%,2.3%,5.1%,-1.1%,.,.,.,.
COc1ccc(C2Nc3ccccc3C(=O)N2Cc2ccccc2)cc1OCc1ccc(NC(C)=O)cc1 (centres undefined),.,.,.,.,2.8%,.,.,.,.,.
O=c1ccn(CCc2c[nH]c3ccccc23)c2c1CCCC2,-2.2%,?,7.9%,-17.1%,8.4%,0.0794µM*,-5.4%,-4.7%,-7.0%[24.4 µM],4.3%
COC(=O)c1ccccc1-c1ccc(/C=c2\sc3nc4cc(Br)cnc4n3c2=O)o1,.,.,.,.,.,-8.1%,.,.,.,.
CCOC(=O)C1=C(CS(=O)(=O)c2ccc(F)c(C)c2)NC(=O)NC1c1ccc(F)c(F)c1 (centres undefined),.,.,-2.2%,.,1.3%,.,.,.,.,.
CCCC[C@H]1CCCO[C@@](C(=O)NCCN2CCOCC2)(C(F)(F)F)C1,9.2%,.,-10.8%,.,1.5%,-0.7%,.,.,.,.
COc1ccc2[nH]c(C(=O)O)c(CCNC(C)=O)c2c1,6.1%,4.0%,-2.1%,?,5.9%,3.5%,.,.,.,.
COc1ccc2nc(N3CCCCC3)c(C#N)cc2c1,-2.8%,226.7%,-8.6%,?,39.8µM*,-2.6%,.,.,?,.
Cc1ccc(CSc2nc(=O)c3c(C)cc(C)nc3n2C2CC2)cc1,.,.,-4.3%,.,2.7%,.,.,.,.,.
SMILES,RECQ1 inh,L3MBTL1 block,BLM helicase inh,KDM4E inh,TDP1 inh,APE1 inh-1,DNA dye displace,EndoIV counter,APE1 inh-2,APE1 FP
COc1cccc(/C=C2\SC(=O)NC2=O)c1OCc1ccc(C(=O)O)cc1,i,2.1%,-1.1%,-6.3%,?,?,.,.,-21.9%,.
COc1ccccc1N1CCN(C(=O)CCn2cnc3onc(-c4ccc(F)cc4)c3c2=O)CC1,.,.,-4.2%,.,3.2%,.,.,.,.,.
COc1ccc(-c2coc3cc(O)ccc3c2=O)c(O)c1O,3.98µM*,.,-23.3%,11.2µM*,.,3.16µM*,.,36.8%[57.1 µM],-86.6%,.
CCCCCCC/C=C\CCCCCCCCC(=O)O,?,.,.,-0.4%,-12.4%[56.1 µM],0.3%,.,-22.3%[57.1 µM],-66.9%,.
COc1ccc(S(=O)(=O)Nc2ccc3c(c2)N(C(C)=O)CCC3)cc1F,.,.,-0.3%,.,6.2%,.,.,.,.,.
COc1ccc(-c2ccc(SCC(=O)Nc3nccs3)nn2)cc1OC,i,-3.8%,-0.5%,-21.4%,79.4µM*,9.8%,.,.,39.8µM*,.
Cc1c(C(=O)O)c(O)cc2c1C(=O)c1c(O)c([C@H]3O[C@H](CO)[C@@H](O)[C@H](O)[C@H]3O)c(O)c(O)c1C2=O,31.6µM*!,.,-11.4%,7.94µM*,0.708µM*!,10µM*!,?,-118.2%[57.1 µM],3.16µM*,?

# Bioassay records deposited in PubChem BioAssay by National Center for Advancing Translational Sciences (NCATS).
